# RXFP1 antagonist = qHTS Assay for Antagonists of the Relaxin Receptor RXFP1 | activity change, negative = inhibition, % at 57.5 µM | 350,000 compounds, 0.59% hits | HEK293-RXFP1, relaxin-stimulated cAMP HTRF, 30 min; stronger effect = lower value | AID 1259400, 2018 | Relaxin receptor 1 (Homo sapiens), Q9HBX9;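 active = activity change of -60% or lower, but not beyond a set lower limit; inconclusive = change between -60% and -40%, or beyond the set limit; inactive = change above -40%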; also: % is scaled to controls: 0 for no effect and ±100 for the full control effect
# Target sequence (Q9HBX9 whole entry, looked up): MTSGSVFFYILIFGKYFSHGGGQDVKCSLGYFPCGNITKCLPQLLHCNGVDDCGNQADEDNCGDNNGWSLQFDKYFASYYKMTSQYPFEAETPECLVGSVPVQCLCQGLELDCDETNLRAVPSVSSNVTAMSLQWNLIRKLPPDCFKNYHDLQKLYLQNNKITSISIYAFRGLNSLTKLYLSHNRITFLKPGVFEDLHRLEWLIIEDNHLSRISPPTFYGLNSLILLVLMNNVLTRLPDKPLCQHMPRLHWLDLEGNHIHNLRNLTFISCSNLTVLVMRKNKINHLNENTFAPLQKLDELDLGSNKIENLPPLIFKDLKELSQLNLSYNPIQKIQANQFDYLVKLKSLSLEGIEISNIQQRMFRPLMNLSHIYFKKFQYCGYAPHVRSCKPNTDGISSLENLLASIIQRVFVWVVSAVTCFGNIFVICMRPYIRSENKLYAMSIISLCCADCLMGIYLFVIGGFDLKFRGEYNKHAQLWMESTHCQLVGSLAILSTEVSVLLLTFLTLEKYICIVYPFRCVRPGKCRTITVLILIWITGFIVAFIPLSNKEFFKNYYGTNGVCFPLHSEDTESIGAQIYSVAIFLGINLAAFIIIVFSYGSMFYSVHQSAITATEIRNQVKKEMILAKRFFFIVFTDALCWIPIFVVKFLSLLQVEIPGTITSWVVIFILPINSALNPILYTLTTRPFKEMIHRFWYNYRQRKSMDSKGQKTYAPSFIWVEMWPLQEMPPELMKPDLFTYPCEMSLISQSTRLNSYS
# pAkt inh = HTS Assay for Inhibitors of Akt Phophorylation: Primary Screen. Neuro2A IGF-stimulated pAkt S473 HTRF, 20 min; stronger effect = lower value. activity change, % for hits at 50 µM. 360,000 compounds, 0.32% hits. AID 651550, 2012; in the data active = activity change below about -80%; inconclusive = mostly about -51% to -80%; also: % is scaled to controls: 0 for no effect and ±100 for the full control effect
#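 Single-point screen (50 µM final compound) in Neuro2A cells stimulated 20 min with 6 nM IGF at 37 deg C. After lysis, Ser473-phosphorylated Akt read by HTRF (ex 330 nm, em 615/665 nm) as the 665/615 ratio.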
# gsp antag = qHTS for Antagonists of gsp, the Etiologic Mutation Responsible for Fibrous Dysplasia/McCune-Albright Syndrome: qHTS. AID 624288, 2012. 340,000 compounds, 0.4% hits. gsp-mutant cells, cAMP HTRF, 30 min. Potency, µM (doses to about 76.9 µM), for inactives: at the top dose activity change, negative = inhibition, most hits filed as inhibitors; calls by dose curve; cell line not stated here;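 also: intracellular cAMP measured with PDE inhibitor Ro 20-1724 present during compound exposure; potency is read from the fitted curve at half-maximal effect; % is scaled to controls: 0 for no effect and ±100 for the full control effect; nearly all actives have a fitted effect of over 65% in size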
#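 Cells in G418 medium, seeded 16-24 h, 37C; buffer exchange to DPBS + 1 mM CaCl2, 0.5 mM MgCl2, 0.05% BSA; cpds in DMSO + […] (300 uM stock), 30 min 37C; HTRF cAMP detection.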
# gsp agonist = qHTS for Agonist of gsp, the Etiologic Mutation Responsible for Fibrous Dysplasia/McCune-Albright Syndrome: qHTS; gsp mutant cells, cAMP HTRF, 30 min; Potency, µM (series often up to 76.9 µM), without a hit: at the top dose activation (cAMP increase), most hits filed as activators; 340,000 compounds, 0.13% hits; AID 624287, 2012; active = well fitted activation curve with a large enough effect; inconclusive = small, poorly fitted or top-dose-only effect, or another doubt; inactive = no such curve, though single readings can be large or run the other way; cell line not stated here;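 also: phosphodiesterase inhibitor Ro 20-1724 added with compounds to block cAMP breakdown; potency is read from the fitted curve at half-maximal effect; nearly all actives have a fitted effect of over 60% in size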
#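 Cells stably selected in G418 were plated at 2000/well, grown 16-24 hr, then given compounds in DMSO with the PDE inhibitor […] (300 uM solution added) for 30 min at 37C; cAMP was read by HTRF.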
# RXFP1 ag = qHTS Assay for Agonists of the Relaxin Receptor RXFP1; Relaxin receptor 1 (Homo sapiens), Q9HBX9; HEK293T-RXFP1 cAMP TR-FRET, 30 min; response scale: percent of porcine relaxin response, buffer zero; 370,000 compounds, 0.3% hits; Potency, µM (top dose mostly 57.5 µM), without a hit: top-dose activation, actives largely listed as activators; AID 2676, 2010; active = well fitted activation curve with a large enough effect; inconclusive = small, poorly fitted or top-dose-only effect; also: potency is read from the fitted curve at half-maximal effect; % is scaled to controls: 0 for no effect and ±100 for the full control effect; nearly all actives have a fitted effect of over 60% in size
#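 HEK293 cells stably expressing RXFP1, treated 30 min at 37C with compounds plus PDE4 inhibitor Ro 20174; cAMP measured by HTRF TR-FRET. Normalized to buffer and 29 nM porcine relaxin; EC50 by Hill fit.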
# * hit, by the source's call; i = inactive; u = inconclusive; x = not tested or not shown; [ ] = dose if it differs, or a comment. Hits are enriched below; roughly 1.3% of the tested compounds scored in any of these assays.
SMILES,RXFP1 antagonist,pAkt inh,gsp antag,gsp agonist,RXFP1 ag
COC(=O)c1ccc(N2NC(=O)/C(=C/c3cc(OC)c(O)c(OC)c3)C2=O)cc1,-11,i,-20%,u,2%
CC(C)c1ccc(S(=O)(=O)c2nnn3c2nc(N2CCOCC2)c2sccc23)cc1,-16,x,x,x,21%
CCOc1ccc(CC(=O)Nc2ccc3nc(N4CCCCC4)cc(C)c3c2)cc1OCC,-9,x,x,x,0%
O=C(NCC(c1cccs1)N1CCOCC1)c1cc(=O)[nH]c2ccccc12 (stereo not given),-77*,i,5%,0%[15.4 µM],1%
COc1ccc(-c2nnc(SCC(=O)NC3CCCC3)nc2-c2ccc(OC)c(OC)c2)cc1OC,-70*,x,x,x,0%
Cc1ccc(NS(=O)(=O)c2c(C)nc3sccn3c2=O)cc1,-79*,i,4%,-91%,0%
Cc1ccc(N2C(=O)CS(=O)(=O)C23C(=O)N(Cc2ccccc2C)c2ccccc23)cc1Cl (stereo not given),x,x,x,x,-1%
Cc1cc(Br)ccc1NC(=O)c1ccc(NS(=O)(=O)c2c(C)noc2C)cc1,x,x,x,x,4%
CSc1cc(-c2ccccc2)n(Cc2c(Cl)cccc2Cl)c(=O)c1C#N,2,i,0%,-13%,12%
COc1cccc(C(=O)Oc2ccc(/C=N/NC(=O)c3ccncc3)cc2OC)c1,-10,i,-13%,2%[15.4 µM],-2%
CCOc1ccc(N(C(=O)CC(C)C)S(=O)(=O)c2ccc3c(c2)oc(=O)n3C)cc1,-12,x,x,x,2%
COC(=O)C1=C(O)C2(C(=O)O)CC(C(=O)OC)=C(O)C(C(=O)O)(C1)C2,2,i,4%,6%[15.4 µM],-1%
CCn1c(O)c(/C=C2\C=Nc3ccccc32)sc1=Nc1ccccc1,-5,-89%*,4%,-10%,1%
C#CCOC(=O)Nc1cccn(Cc2c(Cl)cccc2Cl)c1=O,-2,-120%*,-18%,u,0%
COc1ccc(C(=O)c2sc3nc(C)cc(-c4cccs4)c3c2N)cc1,-10,i,-15%,10µM*,5%
Cc1ccc(CNC(=O)CSc2ncc(S(=O)(=O)c3ccc(C)c(Cl)c3)c(=O)[nH]2)cc1,x,x,x,x,0%
COc1cc(/C=C/C(=O)O[C@H]2CC[C@]34C[C@]35CC[C@]3(C)[C@@H]([C@H](C)CCC=C(C)C)CC[C@@]3(C)C5CCC4C2(C)C)ccc1O (stereo not given in full),10,x,x,x,x
O=S(=O)(c1ccccc1)N1CCC(c2ccncc2)CC1,-106*,x,x,x,-1%
Nc1nonc1-n1nnc(C(=O)N/N=C/c2cccnc2)c1CSc1ccc(Cl)cc1,-65*,i,35µM*,-7%,1%
Cc1ccc(C(C)C)c(OCC(=O)NCC(c2cccs2)N2CCOCC2)c1 (stereo not given),2,i,35µM*,-23%[15.4 µM],1%
CN(C)/C=C/c1onc(-c2ccccc2Cl)c1C#N,-28,i,11µM*,-2%[15.4 µM],-1%
Cc1ccc2c(C(=O)CN3CCCCC3CCO)c(C)[nH]c2c1 (stereo not given),-8,i,4%[15.4 µM],-10%,3%
CCCCC1=CC2=C(c3ccco3)C(=O)C(C)(OC(=O)c3ccc(OC)cc3)C(=O)C2=CN1CC(C)C (stereo not given),x,i,30%,u,16µM*
COCCCNC(=O)CCCn1c(=O)c2cccn2c2ccccc21,-10,x,x,x,11%
CC[C@H](C)NC(=O)c1ccc(Cn2c(=S)[nH]c3c([nH]c4ccc(OC)cc43)c2=O)cc1,-64*,i,-10%,0%,3%
SMILES,RXFP1 antagonist,pAkt inh,gsp antag,gsp agonist,RXFP1 ag
Cc1nn(-c2ccc(C(F)(F)F)cn2)c(C)c1Oc1ccccc1O,-1,i,-7%,u,1%
CN1c2ccsc2C(O)=C(C(=S)Nc2ccc(F)c(Cl)c2)S1(=O)=O,3,i,35µM*,-23%,1%
CC(=O)Nc1cccc(NC(=O)CSc2nc3c(c(=O)n(C)c(=O)n3C)n2C)c1,26,i,17%,51%[15.4 µM],28µM*
COC(=O)c1ccc(CCc2cc(O)c(Br)cc2O)cc1,-96*,i,-6%,-4%,x
N/C(=N\OC(=O)c1cccs1)C1(c2ccc(Cl)cc2Cl)CC1,-115*,i,8%,-9%[15.4 µM],1%
N#Cc1ccccc1OCC(=O)NC(N)=O,3,-111%*,11%,10%,3%
COc1ccc(CCNc2oc(COc3ccc(Br)cc3)nc2C#N)cc1OC,-62*,i,40µM*,-25%,2%
O=C(Nc1nnc(S(=O)(=O)N2CCCC2)s1)c1cccc([N+](=O)[O-])c1,-21,i,50µM*,u,-1%
CCOc1ccc(C2c3[nH]c4ccccc4c3CCN2C(=O)CSc2ccccc2)cc1 (stereo not given),-32,x,x,x,-1%
COc1ccc(-c2cc3ccc(O)c(CN4CCCC4)c3oc2=O)cc1OC,-7,x,x,x,u
CCc1c(C)c2cc3c(c(C)c2oc1=O)OCN(CCc1ccccc1F)C3,0,x,x,x,20%
COc1ccccc1CN(C)C(=O)c1cccc(S(=O)(=O)N2CCCc3ccccc32)c1,5,i,35µM*,-14%,1%
O=C(N=Nc1c(O)[nH]c2ccc([N+](=O)[O-])cc12)c1ccccc1[N+](=O)[O-],-1,i,-26%,-23%,-1%
COc1cc(/C=C2\SC(=S)N(Nc3ncc(C(F)(F)F)cc3Cl)C2=O)ccc1O,-74*,i,-12%,0%[15.4 µM],0%
O=C(NCCN1CCCCC1)Nc1cccc(Cl)c1Cl,-77*,i,9%,-2%,3%
CCN=c1sc2ccccc2n1CC(O)COc1ccccc1 (stereo not given),-68*,i,-6%[15.4 µM],4%,-2%
CCOc1ccc(-n2cc(-c3ccc(OC)c(OC)c3)[nH]c2=S)cc1,-76*,i,-16%,29%,4%
Cc1ccc(Cl)cc1-n1ncc2c(N3CCN(Cc4ccccc4)CC3)ncnc21,-81*,x,x,x,3%
COc1ccc(OC)c(CNC(=O)Cn2nc(C)c3nn(-c4ccc(Cl)cc4)c(C)c3c2=O)c1,-3,x,x,x,11%
Cc1ccc(C(=O)C(=O)O)cc1C,-8,x,x,x,x
O=C(OCCN1C(=O)c2ccccc2C1=O)c1cc(S(=O)(=O)N2CCOCC2)ccc1Cl,1,i,1%,-43%,3%
COCCn1c(=O)[nH]c2cc(C(=O)N3CCN(c4ccccc4OC)CC3)ccc2c1=O,-14,i,4%,5%,-1%
CCCNC(=O)C1=CC(c2ccc3c(c2)OCO3)=NS(=O)(=O)N1C,4,x,x,x,-2%

# Compound activity deposited in PubChem by National Center for Advancing Translational Sciences (NCATS).
